Activity calls are given as the source filed them.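 The calls were made as follows: active = curve showing a falling signal whose half-maximal concentration is at most twice the top valid dose; inconclusive = flat curve with a moderate drop, or an unreliable fit; inactive = the rest.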
assay: miR-21 levels after miR-122 inhibitor treatment, dose response, selectivity assay for miR-122 inhibitor project, cell-based, Huh7, RT-qPCR, dry powder (AID 687038); conditions: Huh7 miR-21 levels, qRT-PCR, 48 h; series mostly up to 35 µM

outcome, inactive:
CN1C(=O)c2cc(NC(=O)c3cccc(F)c3)ccc2OC[C@H]2O[C@H](CC(=O)O)CC[C@@H]21, O=C(Nc1ccc(-c2nc3ccccc3o2)cc1)c1cc(-n2cnnc2)ccc1Cl, COCC(=O)N(C)C[C@H]1Oc2cc(-c3ccccc3F)ccc2S(=O)(=O)N([C@@H](C)CO)C[C@H]1C, Cc1cccc(NC(=O)Nc2ccc3c(c2)C(=O)N(C)[C@@H]2CC[C@@H](CC(=O)NCc4ccccc4Cl)O[C@H]2CO3)c1, Nc1ccc(Oc2ccc(Cl)cc2)cc1, COCC(=O)N(C)C[C@@H]1Oc2ncc(-c3ccc(C#N)cc3)cc2C(=O)N([C@@H](C)CO)C[C@@H]1C, CO[C@@H]1CN(C)C(=O)c2cc(NC(=O)c3cccc(Oc4ccccc4)c3)ccc2OC[C@H](C)NC[C@@H]1C, C[C@@H]1CN([C@H](C)CO)S(=O)(=O)c2ccc(/C=C/c3ccccc3)cc2O[C@@H]1CN(C)C(=O)c1cccnc1, C[C@H]1CN([C@@H](C)CO)C(=O)c2cc(-c3ccc(C#N)cc3)cnc2O[C@H]1CN(C)Cc1cncnc1, CO[C@@H]1CN(C)C(=O)c2cc(NS(=O)(=O)c3ccc(Oc4ccccc4)cc3)ccc2OC[C@H](C)NC[C@@H]1C, C[C@H]1CN([C@@H](C)CO)C(=O)c2cc(-c3ccc(C#N)cc3)cnc2O[C@H]1CN(C)C(=O)c1ccccc1, CN(C)CCCOc1nn(Cc2ccccc2)c2ccccc12, CN1C(=O)c2cc(NC(=O)c3cccc(F)c3)ccc2OC[C@@H]2O[C@H](CC(=O)O)CC[C@H]21

Source: PubChem BioAssay AID687038 (Broad Institute, 2013)
